The whole screen tested about 60,000 compounds, of which about 370 (0.62%) were called active. For the sample, actives were picked, then their nearest neighbours and some compounds at random. A number with no mark means an inactive call. Cut-off read from the data, not from the text of the source: active = inhibition above about 17%; inactive = the rest.

Inhibition data for 102 molecules are collected here from PubChem BioAssay AID746 (The Scripps Research Institute Molecular Screening Center, 2007).

Sequence of Mitogen-activated protein kinase 10 (Homo sapiens) (P53779 whole entry, looked up): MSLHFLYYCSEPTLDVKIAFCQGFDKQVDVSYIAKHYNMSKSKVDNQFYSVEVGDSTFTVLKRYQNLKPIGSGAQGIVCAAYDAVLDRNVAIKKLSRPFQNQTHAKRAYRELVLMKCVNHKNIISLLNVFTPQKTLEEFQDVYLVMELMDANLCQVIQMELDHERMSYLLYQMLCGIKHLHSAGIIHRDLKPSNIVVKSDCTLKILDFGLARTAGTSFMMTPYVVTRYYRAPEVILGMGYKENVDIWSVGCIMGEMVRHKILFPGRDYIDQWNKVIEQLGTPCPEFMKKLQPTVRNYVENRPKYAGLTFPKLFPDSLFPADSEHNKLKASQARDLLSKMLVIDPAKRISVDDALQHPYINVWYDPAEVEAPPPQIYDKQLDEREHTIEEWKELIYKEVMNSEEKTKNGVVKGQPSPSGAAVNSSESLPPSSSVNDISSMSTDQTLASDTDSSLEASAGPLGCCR

This assay concerns the target Mitogen-activated protein kinase 10 (Homo sapiens) (UniProt P53779). In words: inhibition of human JNK3 enzyme – biochemical, purified enzyme, primary screen (AID 746).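 Note: 0% = DMSO and 100% = reference inhibitor.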 The settings on record: purified JNK3 kinase activity, HTS; at 8 µM; stronger effect = higher value.
Regarding `Fc1c(F)c(C(F)(F)F)c(F)c(F)c1N1CCN(c2ccc3nnc(C(F)(F)F)n3n2)CC1`, the inhibition was -2.37%.
Turning to `O=c1c2c(nc3n1CCCCC3)sc1c(O)cccc12`, the inhibition was 19.3% (active).
With `Cc1nc2ccccc2cc1O`, the inhibition was -3.12%.
Under `O=C1C(C=NCC2CCCO2)=C(O)c2ccccc21` (configuration not stated) stands 3.41%; under `CCN1CCN(C(=O)CN(C)S(=O)(=O)c2ccc(OC)cc2)CC1`, -5.84%.
Take `CCOc1ccc2nc(N3CCCN(C(=O)Nc4ccccc4C)CC3)c(C#N)cc2c1`: the inhibition was 0.49%.
Regarding `CCSC1(SCC)N=C(N)C2(C#N)C(c3ccccc3)NC(C)=CC12C#N` (configuration not stated), the inhibition was 0.03%.
As to `COc1ccc(C(=O)CSc2nccc(=O)[nH]2)cc1`, the inhibition is -1.11%.
Consider `O=P(O)(CP(=O)(c1ccccc1)c1ccccc1)c1ccccc1`, for which the inhibition is -5.23%.
On to `CCOC(=O)c1sc(N(Cc2ccccc2)C(=O)CN2C(=O)CN(C)C2=O)nc1C`, for which the inhibition is 0.36%.
As to `CS(=O)(=O)N1CCN(C(=O)Cc2ccccc2)CC1`, the inhibition is 7.69%.
With `COC(=O)c1[nH]c2ccccc2c1NS(=O)(=O)c1ccc(OC)cc1OC`, the inhibition is 2.86%.
Turning to `O=C(Nc1cccc2cccnc12)c1cccc(N2C(=O)CCC2=O)c1`, the inhibition is 4.05%.
`Cc1cc(O)ccc1-c1cnc2ccccc2n1`: the inhibition was 25.6% (active).
Under `O=C(CN1CCN(C(=O)c2cccc(F)c2)CC1)Nc1ccccc1F` stands -3.2%; under `Cc1ccc2oc(=O)c3cnn(CC(=O)N4CCCCCC4)c3c2c1`, 0.73%; under `CC(=O)c1sc2nc(SCC(=O)N3CCCCC3)[nH]c(=O)c2c1C`, 19.7% (active).
Under `CCC1SC2=NCCN2C1(O)c1ccc(Cl)cc1` (configuration not stated) stands -0.2%.
As to `C=C(C)Cn1c(N2CCCC2)nc2c1c(=O)[nH]c(=O)n2C`, the inhibition is 2.48%.
As for `COc1cccc(OCC(=O)Nc2ccccc2C(N)=O)c1`, the inhibition is 26.1% (active).
For `Cc1c(C(=O)NCC2CCCO2)sc2nc(-c3ccccc3)cn12` (configuration not stated), the inhibition is -3.26%.
Consider `CC(=O)Oc1ccc(C(=O)Nc2nccs2)cc1`, for which the inhibition was 31.3% (active).
In the case of `Cc1cc(C(=O)O)c(S(C)(=O)=O)s1`, the inhibition is 0.82%.
Regarding `COc1cccc2c(=O)n(CC(=O)N3CCCCCC3)ccc12`, the inhibition was 1.14%.
`COc1cc(C(=O)Nc2nccs2)cc(OC)c1OC`: the inhibition is 8.3%.
With `CCCN1Cc2cccc(C(=O)NCc3ccccc3)c2C1=O` the figure was 19.8% (active); with `Cc1cc(C(=O)N2CCN(c3ccccn3)CC2)c(C)o1`, 2.54%; with `Clc1ccc(Cc2nnc(-c3cccs3)o2)cc1`, 2.19%.
In the case of `CCOC(=O)c1ccc(COC(=O)c2cc(=O)[nH]c3ccccc23)o1`, the inhibition was -6.13%.
Regarding `CCC(C)NC(=O)N[C@@H](CCSC)C(=O)O` (some centres not stated), the inhibition is 1.22%.
Take `CCOC(=O)C1CCN(C(=O)COc2cc(C)c(Br)c(C)c2)CC1`: the inhibition is 6.51%.
With `CC1=C(C)CC2C(=O)N(c3cccc4ccccc34)C(=O)C2C1` (configuration not stated) the figure was 0%.
With `CC(C)CC(=O)N=C1SC2CS(=O)(=O)CC2N1CCc1ccccc1` (configuration not stated) the figure was -1.83%.
Regarding `COc1c(O)cccc1-c1nnn(CCC(=O)OCC(=O)c2ccccc2)n1`, the inhibition is 0.11%.
For the molecule `O/N=C(\c1ccc2c(c1)OCCO2)C1CCCCC1`, the inhibition is -1.18%.
As to `COc1ccc(-c2nc3n(c2Br)CCC3)cc1`, the inhibition is -4.37%.
As to `Cc1ccc2nc3n(c(=O)c2c1)CCC3`, the inhibition was -2.11%.
On to `COc1ccc(O)c(C=Nc2cc(C)on2)c1`, for which the inhibition was 0.04%.
Turning to `O=C(COc1ncnc2ccccc12)NC(=O)NCc1ccccc1`, the inhibition was 1.94%.
Under `COc1ccc(NC2CC(=O)N(C)C2=O)cc1` (configuration not stated) stands -1.99%; under `Cc1c(CN2CCC(C)CC2)c(=O)n(-c2ccccc2)n1C`, 0.5%; under `CCCOc1ccc(C2c3c(oc4cc(C)c(C)cc4c3=O)C(=O)N2CCCN2CCOCC2)cc1` (configuration not stated), 3.64%.
With `COC(=O)c1cc(NC2c3ccccc3C(=O)N2c2ccc(Cl)cn2)cc(C(=O)OC)c1` (configuration not stated), the inhibition is 1.5%.
Under `CCc1ccccc1N(CC(=O)N1CCN(c2ccccc2F)CC1)S(C)(=O)=O` stands 2.83%; under `CCc1ccc(-c2nnn(Cc3nc4ccccc4s3)n2)cc1`, -6.35%; under `Cc1ccccc1CSc1nnc(Cn2c(=O)sc3ccccc32)n1C`, 0.98%.
In the case of `CC(=O)Oc1ccc(C)cc1N1C(=O)c2ccc(C(=O)O)cc2C1=O`, the inhibition was 0.63%.
Under `CCn1cc(C(=O)N2CCN(C3CCCCC3)CC2)c2cc(OC)c(OC)cc2c1=O` stands -1.36%; under `CC(=O)N1CCN(c2ccc(NCc3ccc(C(C)C)cc3)cc2)CC1`, -4.46%.
As for `CCOC(=O)c1cccc(NC(=O)CCc2c(C)nc3ncnn3c2C)c1`, the inhibition was 4.2%.
Consider `O=C(NCc1ccco1)c1ccc(CS(=O)(=O)Cc2ccc(F)cc2)o1`, for which the inhibition is 2.1%.
With `COc1ccc(Cn2cccc(NC(=O)Nc3ccc(C#N)cc3)c2=O)cc1` the figure was 2.85%; with `O=C(CSc1nnc(Cc2ccccc2)n1-c1ccccc1)N1CCOCC1`, -3.48%; with `CCN(CC)S(=O)(=O)c1ccc2nc(CSc3nnnn3-c3ccc(O)cc3)[nH]c2c1`, 8.62%.
As for `CC(=O)c1ccc(N2C(=NC(=O)C(C)C)SC3CS(=O)(=O)CC32)cc1` (configuration not stated), the inhibition was 3.06%.
Consider `COc1ccccc1C(=O)N1CCN=C1SCc1cccnc1`, for which the inhibition is -7.75%.
As for `C=CCN(c1ccc(C(N)=O)cc1)S(C)(=O)=O`, the inhibition was 4.4%.
On to `OCCCN1c2ccccc2Nc2nnc(-c3ccccc3)cc21`, for which the inhibition was 31.6% (active).
With `CC(=O)NC(C)(C)C1CC=C(C)/C(=N\O)C1` (configuration not stated) the figure was 0.98%; with `CC(CCc1ccccc1)NC(=O)c1ccc(Br)o1` (configuration not stated), 3.4%.
In the case of `CN(c1nc2ccccc2n2c(-c3ccco3)nnc12)S(=O)(=O)c1ccccc1`, the inhibition is -4.26%.
Regarding `CCOC(=O)CNC(=O)CN1C(=O)CCSc2ccccc21`, the inhibition is -4.85%.
As to `CCOc1ccc(C(=O)Nc2ccncc2)cc1`, the inhibition was 0.07%.
With `CSc1nc(C)nc2c1c(=O)n(C)c(=O)n2C`, the inhibition is 4.34%.
On to `COc1ccc(N2CCN(Cc3cc(=O)oc4ccc5ccccc5c34)CC2)cc1`, for which the inhibition was 11.2%.
`CC12CN(Cc3ccccc3)CC(C)(CN(Cc3ccccc3)C1)C2=NO`: the inhibition was 1.42%.
As for `CCn1c(SCCC(C)C)nnc1-c1c[nH]c2ccccc12`, the inhibition is 2.85%.
As for `CC(=NCc1ccc2c(c1)OCO2)C1=C(O)c2ccccc2C1=O`, the inhibition is 12.4%.
Consider `Cc1ccsc1CNn1cnnc1SCc1ccccc1F`, for which the inhibition was -1.56%.
Turning to `CN(C(=O)C1CCOC1)c1nnc(-c2cccnc2)s1` (configuration not stated), the inhibition is -0.13%.
Consider `CCCc1[nH]nc2c1C(c1ccc(OC(=O)c3ccco3)cc1)C(C#N)=C(N)O2` (configuration not stated), for which the inhibition was 6.15%.
Under `CCCn1c(SCC(=O)Nc2c(C)cccc2C)nnc1C(C)C` stands -2.91%; under `CCCC(=O)Nc1ccc2c(c1)nc1n2CCSC1`, -5.4%.
Take `O=C(O)c1cccc2c1C(=O)N(C1CCCCC1)C2`: the inhibition is -0.07%.
Take `C=CCNC(=O)CSc1nc2sc(C)c(C)c2c(=O)[nH]1`: the inhibition was -0.43%.
As for `COCCCn1c2nc3ccccc3nc2c2c(=O)n(Cc3ccc(Cl)cc3)c(C)nc21`, the inhibition is 3.15%.
In the case of `N#Cc1c(/N=C/N2CCCC2)oc(-c2ccccc2)c1-c1ccccc1`, the inhibition is -3.67%.
As for `O=C(C1CCC1)N1CCc2cc(S(=O)(=O)NCc3cccnc3)ccc21`, the inhibition is -6.87%.
Under `Cn1c(=O)[nH]c(=O)c2c1nc(N1CCN(CCO)CC1)n2CCSc1nc2ccccc2s1` stands -3.17%.
On to `Cc1ccc2oc(=O)c3cnn(CC(=O)N4CCN(c5ccccn5)CC4)c3c2c1`, for which the inhibition was 37.2% (active).
With `CC1CSc2nnc(CCc3ccccc3)n21` (configuration not stated), the inhibition is 16.5%.
On to `CC(C)n1c(SCC(=O)Nc2ccccc2N2CCCCC2)nc2c1c(=O)n(C)c(=O)n2C`, for which the inhibition was 0%.
For `Cc1ccc(C(=O)COc2cccc(NC(=O)c3ccco3)c2)cc1`, the inhibition was 0.83%.
On to `COc1ccc(NC(C)=O)cc1NC(=O)CN1CCN(c2ccccn2)CC1`, for which the inhibition was 2.12%.
For `CCOC(=O)C1CCN(C(=O)Nc2ccc(Cl)cc2)CC1`, the inhibition was 3.13%.
Turning to `COc1ccc(CCN(C)C(=O)C2CCCN(Cc3ccc(OC)c(OC)c3)C2)cc1OC` (configuration not stated), the inhibition was 4.04%.
In the case of `COc1ccc(CCNC(=O)CCn2c(=O)oc3ccccc32)cc1OC`, the inhibition is -2.91%.
Under `CCOC(=O)CC1C(=O)NCCN1C(=O)COc1ccc(Br)cc1C` (configuration not stated) stands 1.6%; under `Cc1ccsc1C(=O)OCC(=O)c1cc(C)n(CC2CCCO2)c1C` (configuration not stated), 1.34%; under `CC(C)COC(=O)C1C2C=CC3(CN(C(C)c4ccc(Br)cc4)C(=O)C13)O2` (configuration not stated), -6.16%.
Under `CN(C)/C=C1/C(=O)Nc2ccccc21` stands -8.06%; under `Cc1ccc2c(c1)C(O)(CC(=O)c1cccnc1)C(=O)N2` (configuration not stated), 4.44%; under `O=C(NCCN1CCOCC1)c1c(F)c(F)c(F)c(F)c1F`, 7.3%.
Regarding `Cc1ccc(Oc2ccc(N)cc2)cc1`, the inhibition was 6.53%.
On to `Cn1c(=O)[nH]c(=O)c2c1nc(CN1CCN(c3ccccc3F)CC1)n2CCc1ccccc1`, for which the inhibition was 3.94%.
As to `Cc1cc(C)c(S(=O)(=O)NCCCN2CCOCC2)cc1Br`, the inhibition is -5.01%.
As to `Cc1cn(COC/C=C/c2ccccc2)c(=O)[nH]c1=O`, the inhibition is -1.97%.
As for `Cc1ccc(CNC(=O)CCCNC(=O)c2ccc(Cl)cc2)n1C`, the inhibition is 10.2%.
Under `O=C(Cn1[nH]c(=O)c2ccccc2c1=O)Nc1cccc(-c2nnc3n2CCCCC3)c1` stands -2.76%; under `CCOCCCNS(=O)(=O)Cc1ccccc1`, 1.76%.
With `CCn1nc(C(=O)OCC(=O)N2c3ccccc3CC2C)c2ccccc2c1=O` (configuration not stated) the figure was 1.01%; with `CCC(c1nnnn1C1CCCC1)N1CCN(C(=O)c2ccco2)CC1` (configuration not stated), -1.42%.
